From PubChem
Sampled rows, rich in hits. Any-hit rate of the full collection: about 3.5%.
Giardia FBPA inh: qHTS Assay for Inhibitors of Fructose-1,6-bisphosphate Aldolase from Giardia Lamblia | A8B2U2 | purified Giardia FBPA | Potency, µM (top dose mostly 59.6 µM), for the others: at the highest dose activity, negative = inhibition, usual class: inhibitors | actives 0.71% (n = 290,000) | AID 2451, 2010; note: % is set by controls: 0 for no effect and ±100 for the full control effect; nearly all actives have a fitted effect of over 55% in size
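40 nM FBPA preincubated 10 min at RT with compound (up to 57.5 uM final), then substrate plus GAPDH/TPI/NAD/arsenate coupling and diaphorase/resazurin added. Fluorescence read after 20 min at RT, 525/598 nm.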
TbPYK inhibitor: qHTS of Trypanosoma Brucei Inhibitors. pyruvate kinase (Trypanosoma brucei), Q57TT1. TbPYK enzyme, Kinase-Glo Plus ATP luminescence, 45 min. Potency, µM (series often up to 76.8 µM), for inactives: at the top dose activity, negative = inhibition, usual class: inhibitors. actives 0.12% (n = 410,000). AID 624173, 2012; note: % is set by controls: 0 for no effect and ±100 for the full control effect; nearly all actives have a fitted effect of over 50% in size
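Readout: single end-point luminescence (Kinase-Glo Plus, 10 min). Reaction conditions were TbPYK/substrate plus 130 uM ADP, 45 min at RT, pH 7.2 TEA buffer. No-enzyme wells served as controls, and data were normalized before concentration-response fitting.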
NS1 inh: qHTS Assay for Inhibitors of Influenza NS1 Protein Function; AID 2326, 2010; Potency, µM (series often up to 46.1 µM), inactives show at the highest dose activity, positive = more growth; actives 0.4% (n = 270,000); calls by dose curve; note: actives are rising curves; nearly all actives have a fitted effect of over 50% in size
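OD600 was taken as the measure of yeast growth restored by compound in an NS1-expressing S. cerevisiae strain. Cells had been washed out of glucose medium and diluted 1:100 into galactose -URA medium, pH 6.0.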
LmPK inh: qHTS Assay for Inhibitors of Leishmania Mexicana Pyruvate Kinase (LmPK); purified LmPK, Kinase-Glo ATP luminescence, 1 h; Potency, µM (highest dose often 57.5 µM), for inactives: at the highest dose activity change, negative = inhibition, most hits filed as inhibitors; AID 1721, 2009; actives 0.37% (n = 290,000); note: % is set by controls: 0 for no effect and ±100 for the full control effect
Target sequence (Q27686 whole entry, looked up): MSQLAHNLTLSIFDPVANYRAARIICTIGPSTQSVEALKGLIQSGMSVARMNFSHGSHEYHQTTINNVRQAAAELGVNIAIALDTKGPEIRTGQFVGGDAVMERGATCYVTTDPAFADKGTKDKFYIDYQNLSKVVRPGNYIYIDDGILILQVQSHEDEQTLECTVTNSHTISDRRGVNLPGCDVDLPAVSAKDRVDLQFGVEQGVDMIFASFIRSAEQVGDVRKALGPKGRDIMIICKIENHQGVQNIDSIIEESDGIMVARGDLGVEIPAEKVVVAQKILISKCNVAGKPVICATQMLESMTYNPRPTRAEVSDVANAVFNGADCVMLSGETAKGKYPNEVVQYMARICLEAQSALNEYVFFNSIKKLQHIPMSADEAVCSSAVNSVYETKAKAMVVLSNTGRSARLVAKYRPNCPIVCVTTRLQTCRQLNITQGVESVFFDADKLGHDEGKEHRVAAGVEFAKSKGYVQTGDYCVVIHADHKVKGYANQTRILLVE
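In 50 mM imidazole pH 7.2 with 7 mM MgCl2, LmPK (0.1 nM) turned over PEP (0.5 mM) and ADP (0.1 mM) for 1 h at room temperature. Luciferase read-out of ATP.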
Sm TGR inh: qHTS Assay for the Inhibitors of Schistosoma Mansoni Peroxiredoxins | Schistosoma mansoni thioredoxin glutathione reductase (TGR), Q962Y6 | purified TGR, DTNB reduction, TNB absorbance 405 nm | Potency, µM (top dose mostly 114 µM), without a hit: at the highest dose activity change, negative = inhibition, usual class: inhibitors | actives 3% (n = 360,000); note: % is set by controls: 0 for no effect and ±100 for the full control effect; nearly all actives have a fitted effect of over 60% in size
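First, TGR (20 nM dispensed) and NADPH were mixed with compound. Second, a 15 min room-temperature incubation followed. Third, further NADPH and then DTNB were added to start the reaction. Finally, TNB absorbance was monitored kinetically.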
RE007 growth inh: qHTS Assay for Inhibitors of the HIV-1 protein Vpr; AID 651644, 2012; actives 0.21% (n = 360,000); S. pombe RE007 Vpr strain, BacTiter-Glo ATP luminescence, 24 h; Potency, µM (titrated, usually from 92.2 µM), without a hit: at the top dose activity change, negative = less growth, most hits filed as inhibitors; active = well fitted falling curve with a large enough effect; inconclusive = small, poorly fitted or top-dose-only effect; inactive = no such curve, though single readings can be large or run the other way; note: % is set by controls: 0 for no effect and ±100 for the full control effect; nearly all actives have a fitted effect of over 50% in size
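Fission yeast RE007 carrying one integrated HIV-1 vpr copy, seeded at OD 0.01 in PMG+AL medium with 23 nL pinned compound. Grown 24 h at 30 degrees; viability read by BacTiter-Glo luminescence after 5 min.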
* hit, by the source's call; ? = inconclusive; · = no result shown; [ ] = another dose, or the depositor's remark. Unless noted, calls come from the whole dose curve; as a rule, active = well fitted curve in the direction sought with a large enough effect; inconclusive = small, poorly fitted or top-dose-only effect, or another doubt; inactive = no such curve, though single readings can be large; an effect the other way counts as inactive or inconclusive. Potency is the fitted concentration of half-maximal effect.

SMILES	Giardia FBPA inh	TbPYK inhibitor	NS1 inh	LmPK inh	Sm TGR inh	RE007 growth inh
Cc1ccc(-c2c3c(=O)n(C)c(=O)n(C)c3cn2Cc2ccccc2)cc1	-9%	-8%	0%	7%	45µM*	5%
COC(=O)C1(C(=O)OC)C[C@@H]2CON=C2[C@H]1c1ccccc1	-3%	·	·	·	·	·
O=S(=O)(Nc1cc(Sc2ncn[nH]2)c(O)c2ccccc12)c1ccccc1	2µM*	?	·	14µM*	0.89µM*	?
O=C1NCCN(Cc2ccc(F)cc2)C1CC(=O)N1CC=C(c2ccccc2)CC1 (stereo not drawn)	-22%	0%	-1%	1%	35µM*	11%
CCOC(=O)c1ccc(N2C(=O)CC(N3CCC(O)(c4ccc(Br)cc4)CC3)C2=O)cc1 (stereo not drawn)	4%	-9%	-170%	1%	50µM*	-6%
Cc1nc(Nc2nc3ccccc3o2)nc2c1CCC2	-9%	0%	-15%	16µM*	-6%	-4%
CN(C)CCC=C1c2ccccc2C(C)(C)c2ccccc21	·	-7%	·	·	·	·
Cc1cccc(-c2noc(CN(C(=O)c3ccccc3Cl)C(C)C)n2)c1	·	0%	·	·	2%	·
O=S(=O)(c1ccc(F)cc1)N1CCN(CC(O)COCc2cccs2)CC1 (stereo not drawn)	-18%	-8%	-17%	4%	-7%	5%
O=[N+]([O-])c1ccc(Oc2ccc(OCc3ccccc3)cc2)nc1	1%	-1%	3%	-4%	-4%	2%
CCCN1C=CC(=C2C(=O)c3ccccc3C2=O)C=C1	-6%	?	-2%	14µM*	3%	?
Fc1ccc(-n2ncc3c(Nc4cccc(Cl)c4)ncnc32)cc1	·	-15%	·	·	5%	·
Cc1c(C)c2cc(Cl)c(O)c(CN3CCCCC3)c2oc1=O	2%	5%	6%	4%	-11%	-5%
CC(C)(C)C(=O)NC(=S)NCc1ccccc1	0%	3%	15%	1%	40µM*	-16%
O=C(CCn1c(=O)oc2ccccc21)N1CCC2(CC1)OCCO2	0%	16µM*	-3%	6%	5%	0%
CN(Cc1ccccc1)C(=O)c1ccc([N+](=O)[O-])o1	-4%	5%	-30%	3%	40µM*	-15%
N#CC1=C(N)OC2=C(CC/C2=C\c2ccc(F)cc2)C1c1ccc(F)cc1 (stereo not drawn)	-30%	·	4%	1%	25µM*	·
O=C(COc1ccccc1Cl)Nc1ccc(Cl)c(-c2nc3ccccc3o2)c1	·	3%	·	·	-2%	·
Cc1cc(NC(=O)CSc2sc3c(O)cc(=O)[nH]c3c2C#N)ccc1Br	4%	-10%	?	6%	?	0%
CCOc1ccc(C=C2C(=O)NC(=S)NC2=O)cc1OCC	·	?	·	·	·	21%
Cc1ccc(N2C(=O)CC(Sc3cccs3)C2=O)cc1 (stereo not drawn)	2%	-5%	-73%	-5%	7.1µM*	?
CCCCNC(=O)C1CCC(CNS(=O)(=O)c2ccc(Cl)cc2)CC1 (stereo not drawn)	·	4%	·	·	0%	·
O=c1c2sc3ccccc3c2n(Cc2ccccc2F)c(=O)n1-c1ccccc1Cl	·	5%	·	·	0%	·
Cc1noc(C)c1COC(=O)c1ccc(S(=O)(=O)NCc2ccco2)cc1	6%	-4%	-6%	3%	40µM*	7%
O=[N+]([O-])C(=C1Nc2ccccc2N1)C(Cl)=C(Cl)Cl	?	-3%	0%	6%	3.2µM*	3%
